Results reported in PubChem BioAssay (NCI).
The panel holds about 79,000 compounds, 15% with a hit somewhere; the sample as a whole holds those more often. Unmarked numbers belong to inactive results. Activity calls are given as the source filed them. Cut-off read from the data, not from the text of the source: active = growth inhibition above about 70%; inactive = the rest.

Key:
[1] = NCI Yeast Anticancer Drug Screen. Data for the rad50 strain (AID 155);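 note: 0% = growth of vehicle-only cultures of the same strain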; conditions: S. cerevisiae rad50 strain growth inhibition, hits give high values
How it was run: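 Relative growth inhibition (compound vs vehicle) was measured in yeast with a defined repair-gene alteration.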

[2] = NCI Yeast Anticancer Drug Screen. Data for the mec2-1 strain (AID 157); conditions: S. cerevisiae mec2-1 strain, hits give high values
How it was run: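 Strain: mec2-1 (DNA repair/cell cycle alteration). Compound exposure, then growth measured; inhibition expressed relative to vehicle.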

[3] = NCI Yeast Anticancer Drug Screen. Data for the sgs1 mgt1 strain (AID 161);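 note: 0% = growth of cultures given vehicle only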; conditions: S. cerevisiae sgs1 mgt1 strain, hits give high values
How it was run: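 Test agents were incubated with a DNA-repair-mutant yeast strain. Growth was then read and compared against vehicle-treated controls.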

[4] = NCI Yeast Anticancer Drug Screen. Data for the cln2 rad14 strain (AID 165);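 note: 0% = growth equal to vehicle treated cultures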; conditions: S. cerevisiae cln2 rad14 strain, hits give high values
How it was run: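 Compounds are applied to the cln2 rad14 yeast strain, and growth is then compared with that of vehicle-treated cultures to give inhibition.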

[5] = NCI Yeast Anticancer Drug Screen. Data for the bub3 strain (AID 167); conditions: S. cerevisiae bub3 mutant strain, hits give high values
How it was run: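 Screening used yeast with an engineered genetic alteration affecting cell cycle control. Compound-exposed cultures were compared with vehicle cultures, and reduced growth was taken as inhibition.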

[6] = NCI Yeast Anticancer Drug Screen. Data for the mlh1 rad18 strain (AID 175); conditions: S. cerevisiae mlh1 rad18 strain growth inhibition, hits give high values
How it was run: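 Read-out is yeast growth inhibition, calculated against vehicle-only controls. The compound was applied to a strain engineered with DNA damage repair alterations.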

[7] = at 5.0 µM (retest, dose inferred, filed as 0.5)
[8] = at 50.0 µM (retest, dose inferred, filed as 5.0)

| Structure (SMILES) | growth inhibition [1, 7] | growth inhibition [1, 8] | growth inhibition ([1]; at 50.0 µM) | growth inhibition [2, 7] | growth inhibition [2, 8] | growth inhibition ([2]; at 50.0 µM) | growth inhibition [3, 7] | growth inhibition [3, 8] | growth inhibition ([3]; at 50.0 µM) | growth inhibition [4, 7] | growth inhibition [4, 8] | growth inhibition ([4]; at 50.0 µM) | growth inhibition [5, 7] | growth inhibition [5, 8] | growth inhibition ([5]; at 50.0 µM) | growth inhibition [6, 7] | growth inhibition [6, 8] | growth inhibition ([6]; at 50.0 µM) |
| --- | --- | --- | --- | --- | --- | --- | --- | --- | --- | --- | --- | --- | --- | --- | --- | --- | --- | --- |
| CSc1nc(COC(=O)NC(C)C)c(COC(=O)NC(C)C)n1-c1ccccc1 | -12% | 11% | -17.1% | 23% | 11% | 4.2% | -19% | -6% | -6.15% | 13% | 4% | 53.1% | 8% | 22% | -12.7% | -1% | -6% | 18.9% |
| COc1ccc(C2Oc3ccc(Cl)cc3C=C2[N+](=O)[O-])cc1 (configuration not stated) | 99% (active) | 93% (active) | 80.4% (active) | 99% (active) | 95% (active) | 87.1% (active) | 99% (active) | 95% (active) | 82.5% (active) | 99% (active) | 93% (active) | 83.2% (active) | 99% (active) | 94% (active) | 84.4% (active) | 99% (active) | 95% (active) | 79% (active) |
| CCOC(=O)C(C(=O)OCC)C(=O)c1ccc2c(c1)OCO2 | 3% | 83% (active) | 52.4% | 2% | 75% (active) | 35.5% | 5% | 90% (active) | 86.9% (active) | 10% | 21% | 1.25% | 7% | 81% (active) | 89.2% (active) | 4% | 94% (active) | 60.4% |
| CCCCCCCCCCCC(=O)[O][Sn]([CH2]C)([CH2]C)[O]C(=O)CCCCCCCCCCC | 7% | 5% | 79.3% (active) | 2% | 2% | 88.3% (active) | 3% | 44% | 95.8% (active) | 5% | 0% | 48.1% | 3% | -7% | 16.4% | 4% | 12% | 88.7% (active) |
| COc1ccc(-c2cc(=O)c3c(C)ccnc3[nH]2)cc1 | 58% | 58% | 87.2% (active) | 43% | 43% | 83.2% (active) | 54% | 54% | 82.5% (active) | 20% | 20% | 65.8% | 25% | 25% | 81.8% (active) | 39% | 39% | 81.5% (active) |
| C=CCNC(=O)c1ccccc1C(=O)O | 2% | 28% | 63.2% | 1% | 1% | 36.6% | 0% | 1% | 28.2% | 2% | 18% | 23.6% | 4% | 7% | 68.2% | 3% | 13% | 46.7% |
| COc1nc(NC2OC(CO)C(O)C(O)C2O)c(Cl)c(=O)[nH]1 (configuration not stated) | 1% | 1% | 47.5% | 4% | 12% | -0.6% | 12% | 4% | 24.1% | 7% | 11% | 20.6% | 4% | 14% | 15.3% | 4% | 5% | 1.65% |
| Nc1ccccc1Sc1ccc(F)cc1[N+](=O)[O-] | -6% | 85% (active) | 71% (active) | -19% | 26% | 89.8% (active) | 2% | 76% (active) | 89.1% (active) | -6% | 59% | 72.3% (active) | -3% | 85% (active) | 88.8% (active) | -4% | 93% (active) | 88.5% (active) |
| CCCCC#CC(=O)OCCC | -1% | 2% | 26.6% | 0% | 2% | 15.8% | 2% | 2% | 22.4% | -1% | -1% | 85.5% (active) | 1% | 0% | -22.4% | -2% | -1% | -9.75% |
| CCCc1cc2c(cc1O)CC[C@@H]1[C@@H]2CC[C@]2(C)[C@@H](O)CC[C@@H]12 | -25% | 96% (active) | 86.5% (active) | -30% | 96% (active) | 85.8% (active) | -30% | 98% (active) | 84.5% (active) | -4% | 77% (active) | 88.5% (active) | -33% | 97% (active) | 87.6% (active) | -46% | 96% (active) | 80.7% (active) |
| CC(C)CCC(C)(C)c1cc(O)ccc1O | 35% | 99% (active) | 98.4% (active) | 13% | 99% (active) | 99.5% (active) | 16% | 98% (active) | 75.7% (active) | 14% | 92% (active) | 87.5% (active) | 79% (active) | 98% (active) | 98.8% (active) | 35% | 99% (active) | 97.6% (active) |
| COc1cc(C2=NCCO2)cc(OC)c1OC | -158% | -155% | 9.4% | -45% | -52% | -5.5% | -62% | -60% | -3.85% | -59% | -62% | 61.9% | -67% | -79% | 0.55% | -196% | -117% | 3.95% |
| CCOC(=O)Nc1cc2c(cc1Br)-c1ccccc1C2O (configuration not stated) | -1% | -3% | 10% | -3% | 12% | -5.6% | -7% | 1% | 10.4% | -2% | 27% | -2.85% | 68% | 95% (active) | 69.4% | -2% | 7% | 18.7% |
| CCCCCCN(CCCCCC)P(=O)(N1CC1C)N1CC1C (configuration not stated) | -2% | 99% (active) | -11.6% | -5% | 99% (active) | 32.4% | -3% | 33% | 10.1% | 3% | 99% (active) | -7.75% | 7% | 99% (active) | 81.2% (active) | -2% | 99% (active) | 24.9% |
| C1=Nc2ccccc2C=Nc2ccccc2C=Nc2ccccc2C=Nc2ccccc21.[Cl-].[Pt+2] | 55% | 93% (active) | 85% (active) | 80% (active) | 97% (active) | 82.2% (active) | 36% | 89% (active) | 76.8% (active) | 25% | 69% | 60% | 75% (active) | 87% (active) | 74.7% (active) | 63% | 97% (active) | 81.4% (active) |
| CC(=O)OC1SC(C)(C)n2c1nc1ccccc1c2=O (configuration not stated) | 1% | 56% | 44.1% | -5% | 53% | 23.7% | 6% | 51% | 41% | -8% | 43% | 69.4% | 1% | 39% | 18.8% | 2% | 50% | 72% (active) |
| CN(C)c1ccc(/C=C/C(=O)c2ccc([N+](=O)[O-])cc2)cc1 | 38% | 48% | -21.7% | 45% | 42% | -16% | -9% | 24% | -16.7% | 24% | 41% | -4.5% | 21% | 23% | -13.4% | 34% | 45% | -47.2% |
| OC(Cc1ccc(Br)cc1)CN1CCC(c2ccccc2)CC1 (configuration not stated) | 98% (active) | 98% (active) | 83.9% (active) | 71% (active) | 71% (active) | 74.5% (active) | 97% (active) | 97% (active) | 82.8% (active) | 87% (active) | 87% (active) | 78.9% (active) | 83% (active) | 83% (active) | 87.8% (active) | 88% (active) | 88% (active) | 79% (active) |
| CCN(CC)Cc1cc(Nc2c3ccccc3nc3c4ccccc4n(C)c23)ccc1O | 0% | 23% | 74.2% (active) | 2% | -4% | 16.2% | -10% | 9% | 30.2% | 0% | 0% | -1.6% | -6% | 13% | 55.3% | -10% | 0% | 42.9% |
